Data: PubChem BioAssay (NCATS)
Records with an inconclusive call do not appear. Active and inactive are the calls of the source. Unless noted, the call rests on the fitted dose curve; in most records, active means well fitted curve in either direction with a large enough effect (not every such curve was filed as active); inconclusive means small, poorly fitted or top-dose-only effect, or another doubt; inactive means flat fitted curve, though single readings scatter.

Columns and labels:
[1] = biological target: Lysosomal acid glucosylceramidase (Homo sapiens) (UniProt P04062); assay: Glucocerebrosidase-p2 (AID 348; in the data active means potency below about 10 µM; further: potency means the concentration at half of the fitted maximal effect); conditions: purified GBA, blue fluorogenic substrate, 40 min
Chain of Lysosomal acid glucosylceramidase (Homo sapiens) (P04062 whole entry, looked up): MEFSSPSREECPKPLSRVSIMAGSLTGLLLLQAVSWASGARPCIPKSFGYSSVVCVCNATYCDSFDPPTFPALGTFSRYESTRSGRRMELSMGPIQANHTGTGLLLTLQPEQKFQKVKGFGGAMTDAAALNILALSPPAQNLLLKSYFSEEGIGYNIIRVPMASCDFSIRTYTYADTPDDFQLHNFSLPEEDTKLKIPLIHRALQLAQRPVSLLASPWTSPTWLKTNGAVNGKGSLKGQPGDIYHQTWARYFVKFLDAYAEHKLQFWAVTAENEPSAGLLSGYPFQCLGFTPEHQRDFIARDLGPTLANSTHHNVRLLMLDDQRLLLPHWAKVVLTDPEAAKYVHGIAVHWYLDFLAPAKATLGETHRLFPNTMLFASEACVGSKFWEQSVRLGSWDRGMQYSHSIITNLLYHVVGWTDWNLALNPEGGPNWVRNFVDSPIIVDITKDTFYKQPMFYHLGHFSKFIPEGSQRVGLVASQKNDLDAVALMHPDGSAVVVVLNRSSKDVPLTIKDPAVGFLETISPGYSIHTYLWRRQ
In short: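 Compounds titrated from 0.6 nM upwards against 0.2 nM enzyme in pH 5.9 citric acid/KH2PO4, taurocholate, tween-20; blue fluorogenic substrate 80 uM, 40 min room temperature, stopped and read Ex 365/Em 440 for AC50.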

[2] = AP1 Signaling Pathway (AID 357); conditions: ME-180 AP-1-bla reporter, EGF-induced, beta-lactamase ratio, 5 h; at 7.69 µM (top of the series) unless noted;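 further: ME-180 reporter cells stimulated with EGF at its EC50 level; on the % scale 0 is the no-effect control and ±100 the full control effect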
In short: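 First, ME-180 AP-1-bla cells were cultured overnight at 37 °C in low-serum Opti-MEM. Next, titrated compounds with EC50 EGF were incubated 5 hours. Finally, CCF4 was added for 2.5 hours and the 460/530 nm ratio recorded.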

[3] = biological target: Cytochrome P450 1A2 (Homo sapiens) (UniProt P05177); assay: p450-cyp1a2 (AID 410; calls by dose curve; further: potency means the concentration at half of the fitted maximal effect;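 on activity change, negative = inhibition: -100% = full effect of reference inhibitor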); conditions: recombinant CYP1A2, luciferin-ME demethylation, luminescence; series mostly up to 57 µM
Chain of Cytochrome P450 1A2 (Homo sapiens) (P05177 whole entry, looked up): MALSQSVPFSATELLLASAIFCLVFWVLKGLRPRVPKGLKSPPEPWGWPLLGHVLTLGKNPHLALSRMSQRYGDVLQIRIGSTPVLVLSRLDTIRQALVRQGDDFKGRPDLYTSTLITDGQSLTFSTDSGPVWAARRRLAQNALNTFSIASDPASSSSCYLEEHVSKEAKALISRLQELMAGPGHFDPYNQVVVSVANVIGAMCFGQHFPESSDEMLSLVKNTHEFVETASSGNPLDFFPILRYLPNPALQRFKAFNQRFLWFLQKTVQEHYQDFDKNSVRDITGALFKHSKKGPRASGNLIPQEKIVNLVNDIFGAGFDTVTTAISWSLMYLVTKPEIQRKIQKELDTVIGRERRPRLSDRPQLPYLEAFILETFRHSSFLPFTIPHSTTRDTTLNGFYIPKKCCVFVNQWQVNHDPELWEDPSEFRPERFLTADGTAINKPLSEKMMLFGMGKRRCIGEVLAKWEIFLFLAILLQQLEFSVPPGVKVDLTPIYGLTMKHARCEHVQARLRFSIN
In short: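 Luminescent readout of luciferin formed from Luciferin-ME by human CYP1A2; data normalized against complete inhibition by 57 uM furafylline. Enzyme 20nM, substrate 100uM at Km, 100mM KPO4 buffer, 60 min reaction at room temperature.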

[4] = NFAT Signaling Pathway (AID 444); conditions: Jurkat NFAT-bla M1, carbachol, beta-lactamase ratio, 5 h; at 7.69 µM (top of the series) unless noted;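 further: carbachol stimulus at about its EC50 of 1 µM final; on the % scale 0 is the no-effect control and ±100 the full control effect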
In short: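 Read-out: CCF4 FRET ratio (460 nm/530 nm) after 1 h RT dye loading, used for %activity and AC50 from titration series. Cells: Jurkat NFAT-β-lactamase/M1 line, treated with compound plus 1 uM carbachol for 5 h, 37 °C.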

[5] = Stat Signaling Pathway (AID 446); conditions: ME-180 SIE beta-lactamase reporter, IL-6 stimulated, 5 h; at 7.69 µM (top of the series) unless noted;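 further: ME-180 cervical cancer cells given 40 pM IL-6 alongside compound; SIE-controlled beta-lactamase reporter measured as 460/530 nm FRET emission ratio; on the % scale 0 is the no-effect control and ±100 the full control effect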
In short: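 ME-180 SIE-bla cells; overnight plating; cpd + IL-6 40 pM, 5 h, 37 C; LiveBLAzer 2.5 h RT; 460/530 nm emission ratio. Normalized to 300 pM IL-6 and 125 nM JAK inhibitor controls.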

[6] = biological target: Glucocorticoid receptor (Homo sapiens) (UniProt P04150); assay: GR-EFC Redistribution (AID 451; calls by dose curve; further: potency means the concentration at half of the fitted maximal effect); conditions: CHO-K1 GR-EFC translocation, beta-gal luminescence, 2 h
Chain of Glucocorticoid receptor (Homo sapiens) (P04150 whole entry, looked up, the tested form may be a part): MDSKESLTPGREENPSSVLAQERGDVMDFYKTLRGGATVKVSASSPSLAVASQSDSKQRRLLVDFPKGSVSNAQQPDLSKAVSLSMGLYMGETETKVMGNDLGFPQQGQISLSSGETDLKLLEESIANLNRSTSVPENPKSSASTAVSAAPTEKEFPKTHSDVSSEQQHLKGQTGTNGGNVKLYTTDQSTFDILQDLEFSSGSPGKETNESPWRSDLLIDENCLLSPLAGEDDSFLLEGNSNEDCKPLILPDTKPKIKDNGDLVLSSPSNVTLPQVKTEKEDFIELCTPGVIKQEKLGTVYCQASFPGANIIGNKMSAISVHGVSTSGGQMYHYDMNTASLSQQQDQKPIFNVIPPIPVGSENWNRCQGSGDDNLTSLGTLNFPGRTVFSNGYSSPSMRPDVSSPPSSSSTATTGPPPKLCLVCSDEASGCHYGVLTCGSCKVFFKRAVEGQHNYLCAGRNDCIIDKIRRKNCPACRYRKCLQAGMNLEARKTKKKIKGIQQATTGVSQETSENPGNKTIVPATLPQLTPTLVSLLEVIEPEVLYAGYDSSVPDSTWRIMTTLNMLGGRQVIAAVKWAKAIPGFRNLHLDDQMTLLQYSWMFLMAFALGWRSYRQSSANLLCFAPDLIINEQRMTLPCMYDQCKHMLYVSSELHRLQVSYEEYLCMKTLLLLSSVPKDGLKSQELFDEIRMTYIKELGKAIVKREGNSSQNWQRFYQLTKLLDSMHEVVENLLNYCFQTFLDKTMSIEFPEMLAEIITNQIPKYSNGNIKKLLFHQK
In short: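 Translocation of GR-ED fusion to nuclear EA restores b-gal, read by luminescence after 1 h room-temperature detection. Engineered CHO-K1 biosensor cells, 1,000/well, exposed 2 h at 37 C to titrations up to 46 uM final.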

[7] = biological target: Mitogen-activated protein kinase 10 (Mus musculus) (UniProt Q61831); assay: JNK3 AlphaScreen Assay (AID 530); conditions: JNK3 lysate, c-Jun phosphorylation; series mostly up to 57.1 µM;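 further: kinase came from lysate of stimulated human HepG2 cells; signal reports phosphorylation of biotinylated GST-cJun 1-79 at Ser73 with 10 µM ATP; on the % scale 0 is the no-effect control and ±100 the full control effect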
In short: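 Compound titrations were preincubated 15 minutes at room temperature with substrate, antibody and pre-activated JNK3-containing HepG2 lysate. Reactions were started with 10 uM ATP and stopped with EDTA-containing bead buffer for AlphaScreen detection.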

[8] = biological target: 3',5'-cyclic-AMP phosphodiesterase 4B (Homo sapiens) (UniProt Q07343); assay: qHTS Assay for Inhibitors of PDE-IV (AID 607; active means well fitted activation curve with a large enough effect in the main read-out, with a control signal flat, not every such curve was filed as active; further: % of control where 0% means no effect); conditions: HEK293 ACTOne CNG channel cells, membrane potential fluorescence; series mostly up to 22.9 µM
Chain of 3',5'-cyclic-AMP phosphodiesterase 4B (Homo sapiens) (Q07343 whole entry, looked up): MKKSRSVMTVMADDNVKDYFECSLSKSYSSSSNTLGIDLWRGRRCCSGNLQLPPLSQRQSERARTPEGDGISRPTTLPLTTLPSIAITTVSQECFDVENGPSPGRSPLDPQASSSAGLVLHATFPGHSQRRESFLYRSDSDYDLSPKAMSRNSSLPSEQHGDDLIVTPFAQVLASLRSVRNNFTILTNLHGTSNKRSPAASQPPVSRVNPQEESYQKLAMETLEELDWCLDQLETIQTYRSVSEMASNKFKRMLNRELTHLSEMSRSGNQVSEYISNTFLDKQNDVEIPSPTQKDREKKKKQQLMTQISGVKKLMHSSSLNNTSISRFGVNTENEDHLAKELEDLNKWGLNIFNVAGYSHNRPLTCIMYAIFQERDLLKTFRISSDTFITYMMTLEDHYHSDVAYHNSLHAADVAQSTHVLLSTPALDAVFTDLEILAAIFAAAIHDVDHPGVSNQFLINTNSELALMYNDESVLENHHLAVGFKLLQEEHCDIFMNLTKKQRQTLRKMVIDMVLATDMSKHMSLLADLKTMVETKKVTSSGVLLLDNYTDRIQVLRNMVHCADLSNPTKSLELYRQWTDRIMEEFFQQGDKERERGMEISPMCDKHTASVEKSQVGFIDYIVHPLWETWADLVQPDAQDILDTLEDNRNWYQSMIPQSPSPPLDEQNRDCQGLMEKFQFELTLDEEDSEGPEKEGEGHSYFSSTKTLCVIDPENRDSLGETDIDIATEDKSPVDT
In short: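 ACTOne HEK293 cells carry a modified cAMP-gated CNG channel and express endogenous PDE4; plated 1000 cells/well, compounds up to 22.9 uM final. Membrane-potential dye fluorescence (ex 535/em 590) was read; parental cells received 10 uM forskolin + 100 uM RO 20-1724.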

[9] = biological target: Cytochrome P450 3A4 (Homo sapiens) (UniProt P08684); assay: qHTS Assay for Inhibitors and Substrates of Cytochrome P450 3A4 (AID 884; active means well fitted curve in the direction sought with a large enough effect; an effect the other way counts as inactive or inconclusive; further: on the % scale 0 is the no-effect control and ±100 the full control effect; nearly all actives have a fitted effect of over 50% in size); conditions: recombinant CYP3A4, Luciferin-PPXE luminescence; series mostly up to 57.1 µM
Chain of Cytochrome P450 3A4 (Homo sapiens) (P08684 whole entry, looked up): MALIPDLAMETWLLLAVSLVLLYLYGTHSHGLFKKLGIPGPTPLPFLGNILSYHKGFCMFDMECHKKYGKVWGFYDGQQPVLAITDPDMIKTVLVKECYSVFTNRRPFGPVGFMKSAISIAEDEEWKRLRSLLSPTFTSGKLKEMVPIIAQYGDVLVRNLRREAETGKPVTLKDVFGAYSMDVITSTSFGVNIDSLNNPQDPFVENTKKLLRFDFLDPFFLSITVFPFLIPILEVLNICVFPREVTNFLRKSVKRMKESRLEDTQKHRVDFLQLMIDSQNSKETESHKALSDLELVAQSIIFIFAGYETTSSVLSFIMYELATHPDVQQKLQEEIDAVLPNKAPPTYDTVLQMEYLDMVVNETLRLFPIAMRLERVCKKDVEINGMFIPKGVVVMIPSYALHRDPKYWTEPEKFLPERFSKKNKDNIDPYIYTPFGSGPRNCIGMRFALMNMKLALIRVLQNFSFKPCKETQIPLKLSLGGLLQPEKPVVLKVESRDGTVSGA
In short: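 20 nM human CYP3A4 with 25 uM Luciferin-PPXE (at KM) in 200 mM KPO4, preincubated 10 min with compound; NADPH regeneration started a 60 min RT reaction. Luciferin detected by luminescence, normalized to 57 uM ketoconazole as full inhibition.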

[10] = biological target: Cytochrome P450 3A4 (Homo sapiens) (UniProt P08684); assay: qHTS Assay for Activators of Cytochrome P450 3A4 (AID 885; active means well fitted curve in the direction sought with a large enough effect; an effect the other way counts as inactive or inconclusive; further: nearly all actives have a fitted effect of over 65% in size; further: potency means the concentration at half of the fitted maximal effect); conditions: recombinant CYP3A4, Luciferin-PPXE luminescence, 60 min; series mostly up to 57.1 µM
In short: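 20nM CYP3A4 + 25uM Luciferin-PPXE (=KM), 200mM KPO4; cpd 10 min RT; NADPH regen, 60 min RT; stop w/ detection buffer, 20 min; luminescence. Normalized to 57 uM ketoconazole.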

[11] = qHTS Assay for Lipid Storage Modulators (AID 1519; calls by dose curve); conditions: Drosophila S3 cells, BODIPY lipid droplet/cell ratio, laser cytometry, cells loaded with oleic acid; for activity change, negative = inhibition: at 57.5 µM (top of the series)
In short: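 Cells seeded at 5,000 per well were treated with compounds over a concentration series and loaded with oleic acid (400 uM, as added). Lipid droplet fluorescence (488 nm excitation, 500-530 nm channel) was read by laser-scanning cytometry and normalized to 20 uM Triacsin C.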

[12] = Primary qHTS for small molecule stabilizers of the endoplasmic reticulum resident proteome: Secreted ER Calcium Modulated Protein (SERCaMP) assay (AID 1508630; active means well fitted curve in the direction sought with a large enough effect; an effect the other way counts as inactive or inconclusive; further: on the % scale 0 is the no-effect control and ±100 the full control effect); conditions: SH-SY5Y GLuc-SERCaMP (Gaussia luciferase released on ER calcium loss) secretion, thapsigargin, luminescence; series mostly up to 38.4 µM
In short: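 GLuc-SERCaMP-expressing SH-SY5Y cells, pretreated 16 h with compound, are challenged with thapsigargin to empty ER calcium stores; after 4 h, coelenterazine is added directly to the medium and luminescence is imaged.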

[13] = biological target: Cytochrome P450 2D6 (Homo sapiens) (UniProt P10635); assay: qHTS Assay for Inhibitors and Substrates of Cytochrome P450 2D6 (AID 891; active means well fitted curve in the direction sought with a large enough effect; an effect the other way counts as inactive or inconclusive; further: nearly all actives have a fitted effect of over 60% in size; further: potency means the concentration at half of the fitted maximal effect); conditions: recombinant CYP2D6, luciferin-ME EGE luminescence; series mostly up to 57.1 µM
Chain of Cytochrome P450 2D6 (Homo sapiens) (P10635 whole entry, looked up): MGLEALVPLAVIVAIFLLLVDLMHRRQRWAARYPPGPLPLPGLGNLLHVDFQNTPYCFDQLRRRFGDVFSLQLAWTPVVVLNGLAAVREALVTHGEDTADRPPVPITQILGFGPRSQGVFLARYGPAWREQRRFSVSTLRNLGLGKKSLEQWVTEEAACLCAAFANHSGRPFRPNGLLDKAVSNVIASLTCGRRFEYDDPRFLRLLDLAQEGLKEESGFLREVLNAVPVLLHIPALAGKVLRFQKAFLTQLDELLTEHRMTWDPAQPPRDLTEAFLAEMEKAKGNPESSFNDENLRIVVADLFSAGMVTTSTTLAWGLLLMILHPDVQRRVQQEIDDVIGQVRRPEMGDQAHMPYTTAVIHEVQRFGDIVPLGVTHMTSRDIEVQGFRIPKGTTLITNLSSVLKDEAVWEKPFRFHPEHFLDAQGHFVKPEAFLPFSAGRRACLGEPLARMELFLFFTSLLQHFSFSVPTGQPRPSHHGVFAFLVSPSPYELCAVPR
In short: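 Human CYP2D6 (5 nM) with 30 uM Luciferin-ME EGE (at Km) in 100 mM KPO4, compound preincubated 10 min, then NADPH regeneration system for 60 min at room temperature. Luciferin read by luminescence; normalized to 1.43 uM quinidine.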

[14] = biological target: Cytochrome P450 2C9 (Homo sapiens) (UniProt P11712); assay: qHTS Assay for Inhibitors and Substrates of Cytochrome P450 2C9 (AID 883; active means well fitted curve in the direction sought with a large enough effect; an effect the other way counts as inactive or inconclusive; further: on the % scale 0 is the no-effect control and ±100 the full control effect; nearly all actives have a fitted effect of over 60% in size); conditions: recombinant CYP2C9, luciferin-H luminescence, 60 min; series mostly up to 57.1 µM
Chain of Cytochrome P450 2C9 (Homo sapiens) (P11712 whole entry, looked up): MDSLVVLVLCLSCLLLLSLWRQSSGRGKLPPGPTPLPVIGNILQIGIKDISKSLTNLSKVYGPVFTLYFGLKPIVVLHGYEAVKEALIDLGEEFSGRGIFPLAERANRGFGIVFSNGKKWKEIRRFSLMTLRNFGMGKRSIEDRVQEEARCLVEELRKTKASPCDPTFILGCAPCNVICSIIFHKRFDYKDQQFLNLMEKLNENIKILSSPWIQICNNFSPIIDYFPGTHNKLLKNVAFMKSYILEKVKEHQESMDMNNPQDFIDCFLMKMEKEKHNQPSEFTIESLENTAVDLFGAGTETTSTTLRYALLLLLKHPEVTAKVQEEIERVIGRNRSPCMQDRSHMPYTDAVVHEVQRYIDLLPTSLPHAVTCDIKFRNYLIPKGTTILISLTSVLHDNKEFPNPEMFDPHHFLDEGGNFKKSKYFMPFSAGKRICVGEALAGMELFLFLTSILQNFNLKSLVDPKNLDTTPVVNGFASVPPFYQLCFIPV
In short: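 Luminescent read-out of deoxyluciferin hydroxylation, normalized to 57uM sulphaphenazole (AC100). Reaction: 10nM enzyme, 100uM Luciferin-H (equal to KM), 25mM KPO4, 10 min compound preincubation, then 60 min with NADPH regeneration, both at 37C.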

[15] = Confirmation and Secondary Assay for Modulators of Hemoglobin Beta Chain Splicing at IVS2 654 locus (AID 910; active means well fitted curve in the direction sought with a large enough effect; an effect the other way counts as inactive or inconclusive;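 further: HeLa cells stably carrying EGFP split by mutant beta-globin IVS2-654 intron; per-well total GFP intensity by laser scanning cytometry after 2-day treatment; % of control where 0% means no effect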); conditions: HeLa EGFP-654 splicing reporter, GFP fluorescence, 48 h; series mostly up to 38.3 µM
In short: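 Readout: per-well total peak green fluorescence (488 nm ex, 500–520 nm em) from objects 5–250 µm, reflecting correct splicing of an EGFP-654 reporter. Compounds were applied for 2 days at 37 °C to overnight-plated HeLa EGFP-654 cells; controls were DMSO and 500 nM IVS2-654 PNA.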

[16] = Confirmation and Secondary Assay for Modulators of Hemoglobin Beta Chain Splicing at IVS2 705 locus (AID 930; active means well fitted curve in the direction sought with a large enough effect; an effect the other way counts as inactive or inconclusive;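 further: HeLa cells stably expressing the EGFP-705 splicing reporter; GFP fluorescence per well restored by corrected splicing of the IVS2-705 intron in EGFP; % of control where 0% means no effect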); conditions: HeLa EGFP-705 splicing reporter, GFP fluorescence, 48 h; series mostly up to 38.3 µM
In short: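 HeLa IVS2-705 EGFP reporter cells, 500/well, compound 2 d at 37C; correct splicing yields fluorescent EGFP. Control: 500 nM antisense PNA. Read-out: total peak GFP intensity.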

[17] = measured here: cell count channel max response
[18] = measured here: lipid channel max response

Structure (SMILES): COCC(=O)N1CCC2(CC1)CCN(C(c1ccccc1)c1ccccc1)CC2
- Potency [1]: > 11.4 µM (inactive)
- activity change, negative = inhibition [2]: -2.73% (inactive)
- Potency [3]: inactive
- activity change, negative = inhibition [4]: -16.3% (inactive)
- activity, negative = inhibition [5]: 1.17% (inactive)
- Potency [6]: > 46 µM (inactive)
- outcome [7]: inactive
- Potency [8]: inactive
- Potency [9]: inactive
- Potency [10]: 25.1 µM (active)
- activity change, negative = inhibition [11]: 1.77% (inactive)
- max response [11, 17]: 1.52%
- max response [11, 18]: 5.9%
- Potency [12]: inactive

Structure (SMILES): COc1ccccc1CN1CC2(CCN(C(=O)c3cnccn3)CC2)C1
- Potency [1]: > 11.4 µM (inactive)
- activity change, negative = inhibition [2]: 2.43% (inactive)
- Potency [3]: inactive
- activity change, negative = inhibition [4]: -17.5% (inactive)
- activity, negative = inhibition [5]: -6.42% (inactive)
- Potency [6]: > 46 µM (inactive)
- outcome [7]: inactive
- Potency [8]: inactive
- Potency [10]: inactive
- activity change, negative = inhibition [11]: 3% (inactive)
- max response [11, 17]: 12%
- max response [11, 18]: 20.3%
- Potency [12]: inactive

Structure (SMILES): O=C(c1ccncc1)N1CCC2(CC1)CN(C(c1ccccc1)c1ccccc1)C2
- Potency [1]: > 11.4 µM (inactive)
- activity change, negative = inhibition [2]: 4.62% (inactive)
- Potency [3]: 15.8 µM (active)
- activity change, negative = inhibition [4]: 16.7% (inactive)
- activity, negative = inhibition [5]: -10.1% (inactive)
- Potency [6]: > 46 µM (inactive)
- outcome [7]: inactive
- Potency [8]: inactive
- Potency [9]: inactive
- Potency [10]: 3.98 µM (active)
- Potency [13]: 0.0251 µM (active)
- activity change, negative = inhibition [11]: 4.23% (inactive)
- max response [11, 17]: -4.87%
- max response [11, 18]: 3.6%
- Potency [12]: inactive

Structure (SMILES): CN(C)c1ccnc(-c2cccc(NS(C)(=O)=O)c2)n1
- Potency [1]: > 11.4 µM (inactive)
- activity change, negative = inhibition [2]: -6.35% (inactive)
- Potency [3]: 1.58 µM (active)
- activity change, negative = inhibition [4]: 0.933% (inactive)
- activity, negative = inhibition [5]: 3.11% (inactive)
- Potency [6]: > 46 µM (inactive)
- outcome [7]: inactive
- Potency [8]: inactive
- activity change, negative = inhibition [14]: 2.49% [at 2.29 µM] (inactive)
- Potency [10]: inactive
- outcome [15]: inactive
- outcome [16]: inactive
- activity change, negative = inhibition [11]: 11.6% (inactive)
- max response [11, 17]: 7.48%
- max response [11, 18]: 20%
- Potency [12]: inactive

Structure (SMILES): COc1ccc(NC(=O)N2CC[C@@]3(CCCN(C(=O)c4cnccn4)C3)C2)cc1
- Potency [1]: > 11.4 µM (inactive)
- activity change, negative = inhibition [2]: -10.4% (inactive)
- Potency [3]: inactive
- activity change, negative = inhibition [4]: -2.83% (inactive)
- activity, negative = inhibition [5]: 6.32% (inactive)
- Potency [6]: > 46 µM (inactive)
- outcome [7]: inactive
- Potency [8]: inactive
- Potency [10]: inactive
- Potency [13]: inactive
- activity change, negative = inhibition [11]: 4.73% (inactive)
- max response [11, 17]: 2.35%
- max response [11, 18]: 9.8%
- Potency [12]: inactive

Structure (SMILES): CS(=O)(=O)N1CCC[C@@]2(CCN(c3ccccn3)C2)C1
- Potency [1]: > 11.4 µM (inactive)
- activity change, negative = inhibition [2]: -9.92% (inactive)
- Potency [3]: inactive
- activity change, negative = inhibition [4]: -19.3% (inactive)
- activity, negative = inhibition [5]: -8.41% (inactive)
- Potency [6]: > 46 µM (inactive)
- outcome [7]: inactive
- Potency [8]: inactive
- Potency [10]: inactive
- activity change, negative = inhibition [11]: 2.29% (inactive)
- max response [11, 17]: -1.27%
- max response [11, 18]: 2.21%
- Potency [12]: inactive
